Screens from PubChem.
PKA-R2B activ: activators of human PKA-R2B complex | activation, % at 11.4 µM | PKA-R2B holoenzyme dissociation, Cy5-IP20 fluorescence polarization; R2B truncated from residue 108, S112A mutant; 0% DMSO only, 100% 113 µM cGMP | P22694+P31323 | 340,000 compounds, 0.079% hits;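 active = activation above a cutoff set at the mean over all compounds plus 3 SD, cut at about 18% in these data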;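 note: higher means more holoenzyme dissociation and a rise in polarization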
Target sequence (P31323 whole entry, looked up, other chains not shown, the tested form may be a part): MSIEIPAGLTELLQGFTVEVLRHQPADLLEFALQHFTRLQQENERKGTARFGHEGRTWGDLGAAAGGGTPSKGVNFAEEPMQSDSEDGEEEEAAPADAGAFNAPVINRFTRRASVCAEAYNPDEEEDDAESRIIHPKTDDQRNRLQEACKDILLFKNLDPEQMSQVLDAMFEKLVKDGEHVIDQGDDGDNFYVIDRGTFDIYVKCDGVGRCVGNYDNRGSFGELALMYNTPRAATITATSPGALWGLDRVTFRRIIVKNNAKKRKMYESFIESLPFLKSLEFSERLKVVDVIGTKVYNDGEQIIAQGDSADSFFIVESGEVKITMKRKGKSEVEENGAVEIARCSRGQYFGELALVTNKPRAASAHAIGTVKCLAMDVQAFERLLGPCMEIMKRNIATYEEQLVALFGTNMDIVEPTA
PKA-R1A activ: activators of PKA-R1A complex; 340,000 compounds, 0.083% hits; P00514+P68181; AID 504707; PKA-R1A dissociation, Cy5-IP20 fluorescence polarization; scaled: DMSO 0%, 113 µM cGMP 100%; activation, % at 11.4 µM;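 active = percent activation above the mean of all tested compounds plus 3 SD, cut at about 19% in these data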;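 note: higher means more PKAc released from R1A so a rise in polarization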
MsrA act: activates bovine MsrA enzyme; purified bovine MsrA, absorbance read-out; activation, % at 10.6 µM; 360,000 compounds, 0.3% hits; AID 602163; in the data active = activation above about 7.5%
MsrA inhibitor: inhibitors of bovine MsrA. purified bovine MsrA, absorbance read-out. inhibition, % at 15.5 µM. 360,000 compounds, 0.75% hits. AID 651718
SUMO Mot1 rescue: inhibitors of SUMOylation pathway: yeast Mot1-301 growth rescue; S. cerevisiae Mot1-301 growth rescue, ATP luminescence, 38.5C; percent above DMSO median, 100 means doubled; growth rescue, % at 18.8 µM; 320,000 compounds, 1% hits;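 active = every valid replicate shows activation above 250% relative to neutral control wells; inactive = the rest, any valid replicate at or below 250%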
MsrA inh confirm: bovine MsrA inhibition, confirmed; purified bovine MsrA, absorbance read-out; shares compounds with MsrA inhibitor; inhibition, % at 15.5 µM; 2,300 compounds, 41% hits;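 note: coupled to thioredoxin reductase with NADPH and selenocystamine and DMSO as substrate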
Hits are given with their value; . = inactive; / = no result shown. Only some compounds are listed: those with a hit (about 2% of all), similar ones and a draw of the others. Cut-off read from the data, not from the text of the source, unless noted: active = inhibition above about 4.5%; inactive = the rest.

SMILES	PKA-R2B activ	PKA-R1A activ	MsrA act	MsrA inhibitor	SUMO Mot1 rescue	MsrA inh confirm
CC(=O)Nc1c(-c2cc(=O)oc3cc(C)ccc23)oc2ccccc12	.	.	.	4.9	/	.
CCOc1cc(S(=O)(=O)NCc2ccco2)c(OCC)cc1-n1cnnn1	.	.	.	7.7	.	.
O=C(O)c1cccc(Cn2c(Cl)c(/C=N/NC(=O)c3cc4ccccc4cc3O)sc2=O)c1	.	.	.	4.9	.	5.6
CCOC(=O)c1nnsc1-c1ccc(-c2snnc2C(=O)OCC)cc1	.	.	.	.	.	/
COC(=O)c1ccccc1NC1=C/C(=N\S(=O)(=O)c2ccc(C(=O)O)cc2)c2ccccc2C1=O	.	.	.	/	.	/
CCOC(=O)c1nnsc1Nc1ccc(C)c(C)c1	.	.	.	8.2	.	7.0
O=C(N/N=C/c1ccc(OC(F)F)cc1)c1ccc(CSc2nc3ccccc3[nH]2)cc1	.	.	.	.	.	/
O=[N+]([O-])c1ccccc1NC(=S)N/N=C/c1ccc(O)c(O)c1	.	.	.	5.9	.	7.3
CC(=O)Oc1ccc2c(=O)c(/C=N/c3cc(=O)[nH]c(=S)[nH]3)coc2c1	.	.	.	5.5	.	.
O=C(Cn1ccc(C(F)(F)F)n1)N/N=C/c1ccc(N2CCOCC2)cc1	.	.	.	5.2	.	.
Cc1ccccc1-c1c(C)oc2cc(O)ccc2c1=O	.	.	.	4.9	.	.
COc1ccc(C2/C(=C(/O)c3cnn(-c4ccccc4)c3C)C(=O)C(=O)N2CCN(C)C)cc1OC (stereo not given)	.	.	.	9.3	/	.
Cn1c(C(C#N)C(=O)c2ccco2)nc2ccccc21 (stereo not given)	.	.	.	5.1	.	5.5
CC1CN(c2oc(-c3cccs3)nc2C#N)CC(C)O1 (stereo not given)	.	.	.	.	.	/
N#Cc1c(/N=C/c2ccc(-c3ccc(C(=O)O)c(Cl)c3)o2)sc2c1CCCC2	.	.	.	7.0	.	.
COC(=O)C1=C(C)N(Cc2cccc(C(F)(F)F)c2)C(=NCC2CC2)NC1c1cccc(F)c1 (stereo not given)	/	/	/	.	/	/
CC(C)(C)OC(=O)N1CCCC(C(=O)Nc2cccc(C(=O)NCc3ccccc3)c2)C1 (stereo not given)	.	.	.	.	/	/
COc1ccc2[nH]c(C(=O)N/N=C/c3ccc(O)cc3O)cc2c1	.	.	.	6.3	.	.
CCOC(=O)CN1N=C(/C=C/c2ccccc2)CCC1=O	.	.	.	.	.	/
Cn1c(SCC(=O)NC2CCCC2)nnc1-c1ccco1	.	.	.	.	.	/
C[C@@H]1CN([C@@H](C)CO)C(=O)CCCn2cc(nn2)CO[C@H]1CN(C)C(=O)Nc1ccc2c(c1)OCCO2	/	/	/	.	/	/
COCc1nnc(NC(=O)c2sc3ccccc3c2Cl)s1	.	.	.	5.0	.	.
Cc1cc(C)nc(Nc2cccc(Cl)c2)n1	.	.	.	.	.	/
CCOC(=O)CN1N=C(/C=C/c2ccc(OCC)cc2)CCC1=O	.	.	.	7.2	.	.
CN(/N=C/C=C/c1ccccc1)c1cc(=O)n(C)c(=O)[nH]1	.	.	.	12	.	9.1
SMILES	PKA-R2B activ	PKA-R1A activ	MsrA act	MsrA inhibitor	SUMO Mot1 rescue	MsrA inh confirm
COc1ccc2nc(C)cc(N/N=C/c3ccc(F)cc3)c2c1	.	.	.	42	.	54
CC(=O)OC1COC(n2ccc3cc([N+](=O)[O-])ccc32)C(OC(C)=O)C1OC(C)=O (stereo not given)	.	.	.	6.0	.	.
CC(C)[C@H](NC(=O)c1ccc(Cl)cc1Cl)C(=O)N1CCC[C@H]1C(=O)NCc1ccccc1	/	/	/	.	/	/
C/C(=N\N=C1\NC(=O)C(CC(=O)Nc2ccc(Cl)cc2)S1)c1ccco1 (stereo not given)	.	.	.	4.8	.	4.8
CCOC(=O)C(Oc1ccc2c(-c3ccc(OC)cc3)cc(=O)oc2c1C)c1ccccc1 (stereo not given)	.	.	.	.	.	/
C=CC[C@]12C[C@@]3(O[C@H](c4ccccn4)N=C3C[C@H](c3ccc(OC)cc3)[C@H]1C)N(C1CCN(Cc3ccccc3)CC1)C2=O	/	/	/	.	/	/
Cc1ccc(/C=C/C(=O)OCC(=O)NC(C)c2ccccc2)o1 (stereo not given)	.	.	.	6.5	.	.
O=C(CN1C(=O)NC(c2ccc(F)cc2)C1=O)Nc1ccc2c(c1)OCCO2 (stereo not given)	.	.	.	.	.	/
O=C(C(=O)N1CCC(CNS(=O)(=O)c2cc(C(F)(F)F)cc(C(F)(F)F)c2)CC1)c1cc2ccccc2o1	/	/	/	.	/	/
